Here are results for 39 sequences from the supplement of paper PMC10681739.
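Throughout, for RUNX1 binding intensity (PBM fluorescence), RUNX1 alone: Full-length recombinant human RUNX1 bound to double-stranded 36-bp genomic probes on a high-density microarray, scored as Alexa488 fluorescence per spot via anti-RUNX1 antibody, median of four replicate spots.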

Sequence of RUNX1 (Q01196 whole entry): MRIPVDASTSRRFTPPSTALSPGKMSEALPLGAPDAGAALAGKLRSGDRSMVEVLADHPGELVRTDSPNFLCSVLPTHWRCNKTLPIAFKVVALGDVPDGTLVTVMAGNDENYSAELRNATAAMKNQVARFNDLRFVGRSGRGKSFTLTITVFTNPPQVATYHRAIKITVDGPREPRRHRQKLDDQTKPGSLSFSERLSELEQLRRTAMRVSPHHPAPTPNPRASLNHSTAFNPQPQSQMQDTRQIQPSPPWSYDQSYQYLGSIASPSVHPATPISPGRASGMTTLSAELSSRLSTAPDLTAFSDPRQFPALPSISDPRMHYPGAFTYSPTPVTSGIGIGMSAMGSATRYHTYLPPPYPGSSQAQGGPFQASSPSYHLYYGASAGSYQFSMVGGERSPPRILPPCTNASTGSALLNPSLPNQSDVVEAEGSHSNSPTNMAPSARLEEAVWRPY

The first test addresses T1, ETS1 (UniProt P14921).
T1 sequence: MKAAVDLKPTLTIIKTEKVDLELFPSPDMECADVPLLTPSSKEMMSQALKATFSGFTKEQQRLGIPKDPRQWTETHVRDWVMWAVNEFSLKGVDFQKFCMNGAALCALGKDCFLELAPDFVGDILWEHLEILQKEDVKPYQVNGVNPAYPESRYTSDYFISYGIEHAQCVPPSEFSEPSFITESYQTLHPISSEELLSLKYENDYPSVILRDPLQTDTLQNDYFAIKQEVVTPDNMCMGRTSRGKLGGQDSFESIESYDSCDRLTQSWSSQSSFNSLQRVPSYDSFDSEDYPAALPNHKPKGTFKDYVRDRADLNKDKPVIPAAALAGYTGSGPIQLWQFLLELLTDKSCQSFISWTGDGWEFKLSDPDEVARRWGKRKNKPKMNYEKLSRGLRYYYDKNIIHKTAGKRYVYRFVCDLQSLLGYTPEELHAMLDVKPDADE
Briefly: ETS1 binding intensity (PBM fluorescence), ETS1 alone (arbitrary fluorescence units); higher = stronger binding. As to conditions: ETS1 concentration 1 nM; RUNX1 concentration 0 nM.
Take CCCGCGACACAAGGCGGATGTGGTACCCTCACTTGT: the ETS1 binding intensity was found to be 3250.
On the same count and under the same terms, under CGAGTAGAGATAGCAGGAAGTGGTTTATTCTGAGGT stands 6000; under CTTAGCGGAAGAGGCGTGACCCAGGCGTACCGCAGG, 497.
CCTGCTGCTTCCGCCCGGAGTTGTTGTGGGCTCCAG displayed an ETS1 binding intensity of 643.
Still for that read-out and setting: as for GGCAACCGGCCCCGGAAGTTGCGGCAGGTGCGTCCA, the figure is 5780; as for ATGTCTTCCTGTACAGGAACTGGGTCCCAGCCGCAG, 4120; as for CTGGTAGAAAAGGAAGCAGGTTGTGGTGAGCATTTA, 837.
The same measure, in the same setting: under GTGGATTTCACATCCTGTCCTAGCGGTATGTTTGTC stands 1470; under GTTCCTAGGCAGGCAGGATGTGGCTATAAGCTACAT, 4700; under ACCTGAGCAGGAAGTAGCTGAGGTCGCGGTGCAGCA, 2940.
As to AGGCAAACTACAGGAAGATCCTGCCCGCAACTTGGT, the ETS1 binding intensity is 454.
The same measure, in the same setting: as for TACTACTTACCAGCAGGATGTGGTCCCTGCCCACTG, the figure is 3230.
On the same count and under the same terms, under AGGTACCAGGCCCGGAAACCACGGAAAGGGGAACTT stands 3050.
AGGCTGTGGCGGAAGTGGTCGCGTTACCGCTTGTTT registered an ETS1 binding intensity of 6340.
Same read-out and setting: under TTCTTCCGGCAACTGCTGCTGAGGCTGCGGTGGCGG stands 455; under GCGCGGCCAGAGAAAGGATGTGGTATAGCAGAAAGT, 1260; under CCCTCTCTTCTTCCTCCCCCACCACAAAAGTCACAG, 550.
The sequence GTCTGCTTAAAAACAGGAAACCACATATCTCCACCC displayed an ETS1 binding intensity of 3670.
Still for that read-out and setting: as for TCGCCCGCCGCTTCCTGTCGCGGCGCCGCAGAGGCC, the figure is 1740; as for ACTTCACTTCCCAACCTCCCCTGTGGTTAGGTGTGG, 365; as for TTCAGTCCTGGTTTCCTGTGGTTCTAGGATCTTTAT, 903.
The sequence GAGCACAGGAAAAGCTGGTGCCAACCACAAGTGCTT returned an ETS1 binding intensity of 368.
Still for that read-out and setting: under CCCACTGATAAGACAGGATGTGGTAAAGAAGCCAGC stands 5700.
ATACAGACACAGGAAGTTGTGGGGAGTGCAAAAGCC displayed an ETS1 binding intensity of 5090.
Regarding AGGCTCATTTCCTGTTTTCATGTGGTTTAGAGAAAA, the ETS1 binding intensity stood at 2630.
The sequence AACCTCCGACTTCCGGCCGCGCAGCGGTGGGCTGAG came in with an ETS1 binding intensity of 3900.
Take CTGTGCGAGGCAGGATGTGGTCTCCCGCCACCAGGG: the ETS1 binding intensity amounted to 5450.
The sequence GGCTTCCGCCTGCCGAGCGGCCCCGGACCGCAGGCC came in with an ETS1 binding intensity of 343.
Sequence GTGGGGGTGACAGGATGCGGGTAGAGGGCTCAGCCA yielded an ETS1 binding intensity of 1950.
Same read-out and setting: as for GGATGACATCCGGCACCAACTTAACCACTAATCTCA, the figure is 615; as for GGACCGGAAGTTAAGGCGTTCGCGGCGTGTGGTAAG, 8560.
Sequence TGTGGAGACAGGAAGCACTAACCTCAAACCTCTTTC came in with an ETS1 binding intensity of 2730.
TGGCGCTTCCTGTCGCTACCGCTGCGGCCCAGGGCC: the ETS1 binding intensity turned out to be 819.
On the same count and under the same terms, as for TATGGGGCCGGAAGCCATTCACCACAAACACTGTGT, the figure is 2430; as for AACAAACAGTAGGCAGGAAGTGGTTAAACCGAAAGG, 8580.
On the same count and under the same terms, under ACTGAAAACAGCACAGGATGTGGTCTGCCAGGTGCC stands 4270; under AGAAGCTTCTACAGGAAACCACTAATGGAGACAGAG, 1440; under GGCTTTCCGTTCAAGGATCTTTTTGCGGTCTTTGTC, 445.
As for GTACGACAGCGGGTTCCGGTGACCACGAAGGCGGCA, the ETS1 binding intensity amounted to 404.

Another test addresses RUNX1 (UniProt Q01196). Briefly: RUNX1 binding intensity (PBM fluorescence), RUNX1 alone (arbitrary fluorescence units); higher = stronger binding. Conditions: RUNX1 concentration 2 nM; ETS1 concentration 0 nM. The procedure: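 Cooperative gcPBM on 36-bp genomic probes with neighbouring ETS1 and RUNX1 sites. Recombinant human RUNX1 (2 nM) was incubated alone or with ETS1 (25 nM) and detected with anti-RUNX1 antibody plus Alexa488 secondary. Values are medians over 4 replicate spots; the RUNX1+ETS1 data were normalised to the RUNX1-only data. The probes sit in constant array flanks that are not printed.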
CCCGCGACACAAGGCGGATGTGGTACCCTCACTTGT registered an RUNX1 binding intensity of 820.
The sequence CGAGTAGAGATAGCAGGAAGTGGTTTATTCTGAGGT yielded an RUNX1 binding intensity of 784.
Same read-out and setting: under CTTAGCGGAAGAGGCGTGACCCAGGCGTACCGCAGG stands 804; under CCTGCTGCTTCCGCCCGGAGTTGTTGTGGGCTCCAG, 806.
Same read-out and setting: as for GGCAACCGGCCCCGGAAGTTGCGGCAGGTGCGTCCA, the figure is 685; as for ATGTCTTCCTGTACAGGAACTGGGTCCCAGCCGCAG, 745; as for CTGGTAGAAAAGGAAGCAGGTTGTGGTGAGCATTTA, 767.
Same read-out and setting: under GTGGATTTCACATCCTGTCCTAGCGGTATGTTTGTC stands 783; under GTTCCTAGGCAGGCAGGATGTGGCTATAAGCTACAT, 819; under ACCTGAGCAGGAAGTAGCTGAGGTCGCGGTGCAGCA, 730.
As for AGGCAAACTACAGGAAGATCCTGCCCGCAACTTGGT, the RUNX1 binding intensity turned out to be 785.
TACTACTTACCAGCAGGATGTGGTCCCTGCCCACTG returned an RUNX1 binding intensity of 809.
Same read-out and setting: under AGGTACCAGGCCCGGAAACCACGGAAAGGGGAACTT stands 862.
In the case of AGGCTGTGGCGGAAGTGGTCGCGTTACCGCTTGTTT, the RUNX1 binding intensity came to 712.
The sequence TTCTTCCGGCAACTGCTGCTGAGGCTGCGGTGGCGG registered an RUNX1 binding intensity of 799.
In turn, GCGCGGCCAGAGAAAGGATGTGGTATAGCAGAAAGT yielded an RUNX1 binding intensity of 865.
The same measure, in the same setting: under CCCTCTCTTCTTCCTCCCCCACCACAAAAGTCACAG stands 2440; under GTCTGCTTAAAAACAGGAAACCACATATCTCCACCC, 1600; under TCGCCCGCCGCTTCCTGTCGCGGCGCCGCAGAGGCC, 821.
Still for that read-out and setting: as for ACTTCACTTCCCAACCTCCCCTGTGGTTAGGTGTGG, the figure is 1040; as for TTCAGTCCTGGTTTCCTGTGGTTCTAGGATCTTTAT, 828.
GAGCACAGGAAAAGCTGGTGCCAACCACAAGTGCTT showed an RUNX1 binding intensity of 815.
Same read-out and setting: under CCCACTGATAAGACAGGATGTGGTAAAGAAGCCAGC stands 776; under ATACAGACACAGGAAGTTGTGGGGAGTGCAAAAGCC, 798.
On the same count and under the same terms, under AGGCTCATTTCCTGTTTTCATGTGGTTTAGAGAAAA stands 1320; under AACCTCCGACTTCCGGCCGCGCAGCGGTGGGCTGAG, 678; under CTGTGCGAGGCAGGATGTGGTCTCCCGCCACCAGGG, 788.
Same read-out and setting: as for GGCTTCCGCCTGCCGAGCGGCCCCGGACCGCAGGCC, the figure is 830; as for GTGGGGGTGACAGGATGCGGGTAGAGGGCTCAGCCA, 909.
Sequence GGATGACATCCGGCACCAACTTAACCACTAATCTCA came in with an RUNX1 binding intensity of 947.
Still for that read-out and setting: as for GGACCGGAAGTTAAGGCGTTCGCGGCGTGTGGTAAG, the figure is 626; as for TGTGGAGACAGGAAGCACTAACCTCAAACCTCTTTC, 908; as for TGGCGCTTCCTGTCGCTACCGCTGCGGCCCAGGGCC, 755.
TATGGGGCCGGAAGCCATTCACCACAAACACTGTGT returned an RUNX1 binding intensity of 953.
As to AACAAACAGTAGGCAGGAAGTGGTTAAACCGAAAGG, the RUNX1 binding intensity amounted to 897.
Same read-out and setting: as for ACTGAAAACAGCACAGGATGTGGTCTGCCAGGTGCC, the figure is 752; as for AGAAGCTTCTACAGGAAACCACTAATGGAGACAGAG, 782.
Regarding GGCTTTCCGTTCAAGGATCTTTTTGCGGTCTTTGTC, the RUNX1 binding intensity is 1610.
Same read-out and setting: under GTACGACAGCGGGTTCCGGTGACCACGAAGGCGGCA stands 938.
